A selection: hits, their analogues and other compounds. The true share with any hit is near 2.2%.
BRCA1 expr act: qHTS Assay to Identify Small Molecule Activators of BRCA1 Expression; MCF7-BRCA1-FFLuc reporter, luminescence, 48 h; response scale: scaled: vehicle 0%, 10 µM genistein 100%; Potency, µM (highest dose often 46.1 µM), usual class: activators; 380,000 compounds, 1.1% hits; AID 624202, 2012; further: nearly all actives have a fitted effect of over 80% in size
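Luminescence from a BRCA1-driven firefly luciferase in MCF7 cells was the read-out, taken 15 min after substrate addition following 48 h compound exposure at 37 °C. Data were normalized to a 10 microM genistein control and DMSO vehicle.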
TrxR1 inh: qHTS Assay for Inhibitors of Mammalian Selenoprotein Thioredoxin Reductase 1 (TrxR1): qHTS. Thioredoxin reductase 1, cytoplasmic (Rattus norvegicus), O89049. Potency, µM (doses to about 114 µM), hits mostly inhibitors. 390,000 compounds, 1% hits. recombinant rTrxR1, NADPH fluorescence consumption, selenite substrate; further: nearly all actives have a fitted effect of over 65% in size
Target sequence (O89049 whole entry, looked up): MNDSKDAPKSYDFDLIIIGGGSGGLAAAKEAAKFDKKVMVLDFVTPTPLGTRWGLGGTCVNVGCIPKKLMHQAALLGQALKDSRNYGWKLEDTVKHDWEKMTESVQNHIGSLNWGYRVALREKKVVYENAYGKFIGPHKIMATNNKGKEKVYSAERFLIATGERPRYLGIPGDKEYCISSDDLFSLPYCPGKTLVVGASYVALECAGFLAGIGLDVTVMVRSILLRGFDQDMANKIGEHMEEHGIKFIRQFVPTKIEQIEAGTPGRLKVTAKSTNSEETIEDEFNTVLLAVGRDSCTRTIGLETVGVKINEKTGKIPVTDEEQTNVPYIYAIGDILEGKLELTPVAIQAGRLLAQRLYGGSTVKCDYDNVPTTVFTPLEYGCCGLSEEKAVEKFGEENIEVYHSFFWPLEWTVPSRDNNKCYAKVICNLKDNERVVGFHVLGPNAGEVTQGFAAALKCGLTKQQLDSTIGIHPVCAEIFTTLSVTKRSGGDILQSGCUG
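Rat TrxR1 (90 nM in the dispensed reagent) was pre-reduced with 400 uM NADPH for 5 min at room temperature, then incubated with compound for 15 min. After 400 uM selenite was added, NADPH fluorescence (Ex 340/Em 450 nm) was followed for 8 min.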
Giardia killer: Small Molecules that selectively kill Giardia lamblia: qHTS. 340,000 compounds, 0.15% hits. activity change, % at 7.66 µM, hits read low. Giardia lamblia trophozoite viability; in the data active means activity change below about -80%; inconclusive means between about -30% and that limit;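 further: parasites exposed to compound for two days anaerobically before the ATP read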
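Trophozoite viability was measured as ATP-dependent luminescence, read 15-30 min after reagent addition. Before that, parasites at 100 cells/well were exposed to compounds for 48 h, anaerobically, at 37 deg C.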
IL2 activator: qHTS of IL-2 Activators. IL-2 activation reporter assay, cell-based qHTS; stimulated with anti-CD3/CD4/CD28 beads; in transgenic mouse T cells. activation, % (series mostly up to about 46 µM). 360,000 compounds, 0.065% hits; in the data active means activation above about 50%; inconclusive means mostly about 30% to 49%
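Screening format: compound pinned onto unstimulated transgenic mouse T cells, 60 min incubation, then anti-CD3/anti-CD4/anti-CD28 bead stimulation for 18 hours at 37 degrees C, followed by EGFP and DsRed detection.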
IDH1 R132H inh: qHTS for Inhibitors of mutant isocitrate dehydrogenase 1 (IDH1): qHTS | 390,000 compounds, 0.093% hits | Potency, µM (top dose mostly 76.6 µM), hits mostly inhibitors | Isocitrate dehydrogenase [NADP] cytoplasmic (Homo sapiens), O75874 | IDH1-R132H enzyme, NADPH consumption, diaphorase/resazurin fluorescence; further: nearly all actives have a fitted effect of over 65% in size
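IDH1-R132H (0.5 ug/mL dispensed) in pH 7.5 Tris buffer was preincubated 30 min with compound, then given a substrate mix of 0.016 mM NADPH and 2 mM alpha-KG for 80 min at room temperature; remaining NADPH was read by diaphorase/resazurin fluorescence.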
TrxR1 substrate: qHTS Assay for Substrates of Mammalian Selenoprotein Thioredoxin Reductase 1 (TrxR1): qHTS | purified TrxR1 substrate turnover, NADPH consumption readout | Potency, µM (top dose mostly 114 µM) | 390,000 compounds, 0.01% hits | AID 588456, 2011; further: nearly all actives have a fitted effect of over 50% in size
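Rat TrxR1, dispensed at 90 nM, was prereduced with 400 uM NADPH (final) for 5 min at ~22 deg C, then incubated with compound 15 min before 400 uM selenite. A first-read NADPH fluorescence drop versus no-compound background flagged substrates.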
Hits are given with their value; [ ] = remark or other dose. Unless noted, the call rests on the fitted dose curve; in most records, active means well fitted curve in the direction sought with a large enough effect; inconclusive means small, poorly fitted or top-dose-only effect, or another doubt; inactive means no such curve, though single readings can be large; an effect the other way counts as inactive or inconclusive.

Screening Cc1cc(NC(=O)c2cccs2)ncc1NC(=O)c1cccc(F)c1 returned BRCA1 expr act inactive, TrxR1 inh inactive, Giardia killer inactive, IL2 activator inactive, IDH1 R132H inh inactive and TrxR1 substrate inactive.
Cc1ccc(C(=O)Cn2cnc3ccccc3c2=O)cc1C was read as BRCA1 expr act 4.5µM, TrxR1 inh inactive, Giardia killer inactive, IL2 activator inactive, IDH1 R132H inh inactive and TrxR1 substrate inactive.
Screening COc1ccc2[nH]c(=O)c(CN(Cc3nnnn3Cc3ccco3)C3CCCCC3)cc2c1 returned BRCA1 expr act inactive, TrxR1 inh 17.8µM, Giardia killer inactive, IL2 activator inactive, IDH1 R132H inh inactive and TrxR1 substrate inactive.
`COc1ccc(C2OC3=C(Nc4cc(C)c(C)cc4N3)C2=O)cc1` (stereo not given) gave BRCA1 expr act 2.8µM, TrxR1 inh inactive[2.29 µM], Giardia killer inactive, IL2 activator inactive, IDH1 R132H inh inactive and TrxR1 substrate inactive.
`COc1ccc(C(=O)Nc2ccc3nc(SCC(=O)N4CCCC4)sc3c2)cc1` gave TrxR1 inh inactive, IDH1 R132H inh inactive and TrxR1 substrate inactive.
For O=C(NCc1ccc(F)cc1)C1CCN(C(=O)c2ccc(-n3ccc4ccccc43)s2)CC1 the results were TrxR1 inh inactive, IDH1 R132H inh inactive and TrxR1 substrate inactive.
CC(=O)c1cccc(NC(=O)c2cc3ccccn3n2)c1 was read as BRCA1 expr act 2.5µM, TrxR1 inh inactive, Giardia killer inactive, IL2 activator inactive, IDH1 R132H inh inactive and TrxR1 substrate inactive.
Screening COc1ccccc1N1CCN(S(=O)(=O)c2c(C)sc3ncn(CC(=O)Nc4ccc(C(C)C)cc4)c(=O)c23)CC1 returned TrxR1 inh inactive, IDH1 R132H inh inactive and TrxR1 substrate inactive.
Screening O=C(Nc1nc2c(F)cc(F)cc2s1)C1CC(=O)N(Cc2ccco2)C1 (stereo not given) returned BRCA1 expr act inactive, TrxR1 inh 50µM, Giardia killer inactive, IL2 activator inactive, IDH1 R132H inh inactive and TrxR1 substrate inactive.
`Cc1cc(NC(=S)Nc2cccnc2)ccc1Br` gave BRCA1 expr act inactive, TrxR1 inh inconclusive, Giardia killer inactive, IL2 activator inactive, IDH1 R132H inh inactive and TrxR1 substrate inactive.
`CC(C)Cn1c(SCC(=O)N2CCc3ccccc3C2)nc2cc(Cl)ccc2c1=O` gave BRCA1 expr act inactive, TrxR1 inh inactive, Giardia killer inactive, IL2 activator inactive, IDH1 R132H inh inconclusive and TrxR1 substrate inactive.
`O=c1c2c3c(sc2ncn1/N=C/c1ccccc1)CCCC3` gave BRCA1 expr act 20µM, TrxR1 inh inactive, Giardia killer inactive, IL2 activator inactive, IDH1 R132H inh inactive and TrxR1 substrate inactive.
Screening Cn1cc(Cl)c(C(=O)OCC(=O)Nc2nc(-c3ccc(Br)cc3)cs2)n1 returned BRCA1 expr act 11µM, TrxR1 inh inactive, Giardia killer inactive, IL2 activator inactive, IDH1 R132H inh inactive and TrxR1 substrate inactive.
For Cc1ccc(NC(=O)CSc2nc3ccc(NC(=O)c4cccc(Cl)c4)cc3s2)c(C)c1 the results were BRCA1 expr act inactive, TrxR1 inh inactive, IDH1 R132H inh inactive and TrxR1 substrate inactive.
For O=C(Cc1ccc([N+](=O)[O-])cc1)c1ccc(O)cc1O the results were BRCA1 expr act 10µM, TrxR1 inh inactive, Giardia killer inactive, IL2 activator inactive, IDH1 R132H inh inactive and TrxR1 substrate inactive.
Screening CC(=O)N1CCCc2cc(S(=O)(=O)NCc3ccc(OC(C)C)cc3)ccc21 returned TrxR1 inh inactive, IDH1 R132H inh inactive and TrxR1 substrate inactive.
`CCCCNC(=O)c1sc2ncnc(N3CCc4ccccc4C3)c2c1C` gave BRCA1 expr act inactive, TrxR1 inh 2.8µM, Giardia killer inactive, IL2 activator inactive, IDH1 R132H inh inactive and TrxR1 substrate inactive.
For CC(=O)N(CCC(Cc1ccccc1)c1ccc2c(c1)OCO2)Cc1ccc(Cl)cc1 (stereo not given) the results were BRCA1 expr act inactive, TrxR1 inh inactive, Giardia killer inactive, IL2 activator inactive, IDH1 R132H inh 7.4µM and TrxR1 substrate inactive.
Screening Cc1cccc(/C=C(\C#N)C(=O)Nc2ccccn2)c1 returned BRCA1 expr act inactive, TrxR1 inh inactive, Giardia killer inactive, IL2 activator inactive, IDH1 R132H inh inactive and TrxR1 substrate inactive.
CC(=O)Nc1ccc(/C=C/C(=O)c2ccc(-n3nncc3-c3ccccc3)cc2)cc1 was read as BRCA1 expr act inactive, TrxR1 inh inactive, Giardia killer inactive and TrxR1 substrate inactive.
Screening CCOC(=O)Cn1c(=O)n(-c2cccc(Cl)c2)c2nc(-c3ccccc3Cl)nc(C(N)=O)c21 returned BRCA1 expr act inactive, TrxR1 inh inactive, IDH1 R132H inh inactive and TrxR1 substrate inactive.
`CCn1cc2nc(SCc3cc(C)ccc3C)n(Cc3ccc(Cl)cc3)c(=O)c2n1` gave BRCA1 expr act inactive, TrxR1 inh inactive, IDH1 R132H inh inactive and TrxR1 substrate inactive.
For Cn1c2ccccc2c2c(C(=O)NCc3ccco3)cn(C3CCCCC3)c(=O)c21 the results were BRCA1 expr act inactive, TrxR1 inh 20µM, Giardia killer inactive, IL2 activator inactive, IDH1 R132H inh inactive and TrxR1 substrate inactive.
O=C(c1ccc2c(c1)N(Cc1ccc(Cl)cc1)C(=O)c1ccccc1S2(=O)=O)N1CCC(Cc2ccccc2)CC1 was read as BRCA1 expr act inactive, TrxR1 inh inactive, IDH1 R132H inh inactive and TrxR1 substrate inactive.
Screening CCOC(=O)C=C(C(=O)OCC)C(=O)OCC returned BRCA1 expr act inactive, TrxR1 inh 3.5µM, Giardia killer inactive, IL2 activator inactive, IDH1 R132H inh inactive and TrxR1 substrate inactive.
Screening Cc1cc(C)c2oc(-c3ccc(C)c(NC(=O)/C=C/c4ccco4)c3)nc2c1 returned BRCA1 expr act inactive, TrxR1 inh 3.2µM, IDH1 R132H inh inactive and TrxR1 substrate inactive[11.4 µM].
For CC(C)C[C@H](N)c1nnc(S(=O)(=O)Cc2cccc(F)c2)o1 the results were BRCA1 expr act inactive, TrxR1 inh 0.631µM, Giardia killer inactive, IL2 activator inactive, IDH1 R132H inh inactive and TrxR1 substrate inactive.
`O=C1COc2cc(S(=O)(=O)CCC(=O)N3CCN(c4cccc(Cl)c4)CC3)c(Cl)cc2N1` gave BRCA1 expr act inactive, TrxR1 inh inactive, IDH1 R132H inh inactive and TrxR1 substrate inactive.

Compound activity as filed in PubChem BioAssay.
